Measurements published in PubChem BioAssay AID720532 (National Center for Advancing Translational Sciences (NCATS), 2013).
Where “and” joins values, the source holds several entries; their conditions need not be identical. Equal values may be shown once. The campaign covered roughly 18,000 compounds. About 1,200 (6.7%) were called active. About 16% were inconclusive and are not listed. This is one part of a sample in which actives are shown more often than they occur. Calls come from the whole dose curve; tested in HEK293 cells. The source holds several records for some structures; these can differ, active in one and inactive in another.

assay: qHTS for Inhibitors of binding or entry into cells for Marburg Virus; settings: Marburg virus pseudotype entry/binding inhibition, cell-based; series mostly up to 49.2 µM; activity change, negative = inhibition: at the top concentration
% is set by controls: 0 for no effect and ±100 for the full control effect; potency is the fitted concentration of half-maximal effect.

**Q.** Which activity change, negative = inhibition does the source give for `CC(Nc1oc(-c2ccccc2)nc1-c1ccccc1)c1ccccc1` (stereo unspecified) here?
**A.** The activity change, negative = inhibition was “inactive”.

**Q.** Which activity change, negative = inhibition does the source give for `CCOC(=O)CN1C(=O)NC(CCc2ccccc2)C(C(C)=O)=C1C` (stereo unspecified) here?
**A.** Its activity change, negative = inhibition is 3.64% [at 8.59 µM] (inactive).

**Q.** For `COc1cc(Nc2nccc(-c3cnn4ncccc34)n2)cc(OC)c1`, which Potency is on record?
**A.** Its Potency is 3.53 µM (active).

**Q.** With `CC[C@H](C)[C@H](NC(=O)[C@H](Cc1ccc(O)cc1)NC(=O)[C@@H](NC(=O)[C@H](CCCN=C(N)N)NC(=O)[C@@H](N)CC(=O)O)C(C)C)C(=O)N[C@@H](Cc1cnc[nH]1)C(=O)N1CCC[C@H]1C(=O)N[C@@H](Cc1ccccc1)C(=O)O` as the molecule, how does the “activity change, negative = inhibition” value read?
**A.** The value was 2.69% (inactive).

**Q.** With `CN1C(=O)CN2CCc3ccccc3C2c2cc(Cl)ccc21` (stereo unspecified) as the molecule, how does the “activity change, negative = inhibition” value read?
**A.** Its value is -3.29% (inactive).

**Q.** Which “activity change, negative = inhibition” value does the source give for H-EHIPA-OH here?
**A.** The value was 6.8% (inactive).

**Q.** For `COc1ccc(CNS(=O)(=O)c2cc(Br)ccc2Br)cc1`, which “activity change, negative = inhibition” value is on record?
**A.** The value was 18.8% (inactive).

**Q.** Which “activity change, negative = inhibition” value does the source give for `CCCCC[C@H](O)/C=C/[C@@H]1[C@@H](CC(=O)CCC(=O)O)[C@@H](O)C[C@H]1O` here?
**A.** The value was -3.98% (inactive).

**Q.** Which “activity change, negative = inhibition” value does the source give for `Clc1ccc(C(Cn2ccnc2)OCc2ccsc2Cl)c(Cl)c1` (stereo unspecified) here?
**A.** Its value is 7.18% (inactive).

**Q.** For `O=C(OCCN1CCOCC1)C1(c2ccccc2)CCCCC1`, which Potency is on record?
**A.** Its Potency is “inactive and 31.6 µM (active)”.

**Q.** With `Cc1ccc(-c2ccc(C(=O)N3CCc4nnc(CNC(=O)c5ccccc5)n4CC3)cc2)cc1` as the molecule, how does the “activity change, negative = inhibition” value read?
**A.** The value was -24% (inactive).

**Q.** For `Cc1ccc(-c2ccc(CN3C(C(C)C)C(=O)N(Cc4cn(CCC5OCCCO5)nn4)CCS3(=O)=O)cc2)cc1` (stereo unspecified), which “activity change, negative = inhibition” value is on record?
**A.** The value was -27.2% (inactive).

**Q.** With `OCCN1CCN(CC/C=C2\c3ccccc3Sc3ccc(C(F)(F)F)cc32)CC1` as the molecule, how does the Potency read?
**A.** The Potency was 12.6 µM (active).

**Q.** With `CCCCC/C=C\C/C=C\C/C=C\CCCCC(=O)NCC(=O)O` as the molecule, how does the “activity change, negative = inhibition” value read?
**A.** Its value is 6.5% (inactive).

**Q.** Which “activity change, negative = inhibition” value does the source give for `COC(=O)C/C=C/[C@@H](C)[C@H](NC(=O)OCC(Cl)(Cl)Cl)c1ccccc1` here?
**A.** Its value is -18.3% (inactive).

**Q.** For `C=C(C)C1CC=C(C)C(O)C1` (stereo unspecified), which “activity change, negative = inhibition” value is on record?
**A.** The value was 0.898% (inactive).

**Q.** For `CC(C)(C)OC(=O)NCCCCC1=CC2=CC(=O)C(C)(OC(=O)c3cccs3)C(=O)C2=CO1` (stereo unspecified), which “activity change, negative = inhibition” value is on record?
**A.** Its value is -6.53% (inactive).

**Q.** For `COc1ccc2c(c1)CO[C@H]([C@H](O)CBr)[C@H]2C=Cc1ccccc1`, which “activity change, negative = inhibition” value is on record?
**A.** The value was -15.4% [at 8.59 µM] (inactive).

**Q.** Which “activity change, negative = inhibition” value does the source give for `C=CCN(Cc1ccc([N+](=O)[O-])cc1)S(=O)(=O)C=C` here?
**A.** The value was -5.13% (inactive).

**Q.** For `Cc1cc(N(C)C)nc(Cl)n1`, which “activity change, negative = inhibition” value is on record?
**A.** Its value is 9.23% (inactive).

**Q.** With `COc1ccc2c(c1)O[C@@H](c1ccc3c(c1)OCO3)[C@H](OC(=O)NCc1ccco1)C2=O` as the molecule, how does the “activity change, negative = inhibition” value read?
**A.** The value was 25% (inactive).

**Q.** With `CCOC(=O)CCN1C(=O)[C@@H]2[C@H]3[C@H](O)[C@H](O)CC(=NOCC(C)C)[C@@H]3CC[C@H]2C1=O` as the molecule, how does the “activity change, negative = inhibition” value read?
**A.** The value was -10.9% [at 8.59 µM] (inactive).

**Q.** For `COC(=O)[C@@H]1CC2=CC(=O)CC[C@]2(C)[C@@]23O[C@@H]2C[C@@]2(C)[C@@H](CC[C@@]24CCC(=O)O4)[C@H]13`, which “activity change, negative = inhibition” value is on record?
**A.** Its value is -2.79% (inactive).

**Q.** With `COc1ccc(C[C@H](N)C(=O)N[C@@H]2[C@H](O)[C@H](n3cnc4c(N(C)C)ncnc43)O[C@@H]2CO)cc1` as the molecule, how does the Potency read?
**A.** The Potency was 2.24 µM (active).

**Q.** With `C#CCNc1ccc2c(c1)OC[C@@H](C)NS2(=O)=O` as the molecule, how does the “activity change, negative = inhibition” value read?
**A.** The value was 20.1% (inactive).

**Q.** With `COC(=O)CCCC1=CC2=C(c3ccccc3)C(=O)C(C)(OC(=O)C3CCCC3)C(=O)C2=CN1c1ccc(OC)cc1` (stereo unspecified) as the molecule, how does the activity change, negative = inhibition read?
**A.** The activity change, negative = inhibition was -5.26% [at 8.59 µM] (inactive).

**Q.** With `COc1ccccc1C1CN(CCNC(=O)C2=CCCC2)Cc2ccccc2O1` (stereo unspecified) as the molecule, how does the “activity change, negative = inhibition” value read?
**A.** Its value is -15.4% (inactive).

**Q.** For `CCOC(=O)[C@@]12C3[C@@H](CCN3C(=O)N[C@@H]1c1ccccc1)[C@@H]2C` (stereo partly specified), which “activity change, negative = inhibition” value is on record?
**A.** Its value is -11.3% [at 8.59 µM] (inactive).

**Q.** With `c1ccc(CN2CCN(Cc3ccc4c(c3)CN(Cc3c[nH]c5ccccc35)CCO4)CC2)nc1` as the molecule, how does the Potency read?
**A.** Its Potency is 10 µM (active).

**Q.** With `N#Cc1ccc2c(c1)C[C@]1(CCCCN3C(=O)c4ccccc4C3=O)OC3=C(C(=O)OC4(CCCCC4)C3)[C@H]2O1` as the molecule, how does the activity change, negative = inhibition read?
**A.** The activity change, negative = inhibition was 9.87% [at 8.59 µM] (inactive).

**Q.** For `COCCN1C(=O)N[C@@H](c2ccccc2)C(C(=O)OC)=C1C`, which “activity change, negative = inhibition” value is on record?
**A.** Its value is -6.89% (inactive).

**Q.** Which Potency does the source give for `CN1CCN2c3ccccc3Cc3ccccc3[C@@H]2C1` here?
**A.** Its Potency is 15.8 µM (active).

**Q.** With `O=S1(=O)CCSCCN1Cc1ccccc1F` as the molecule, how does the “activity change, negative = inhibition” value read?
**A.** The value was 20.8% (inactive).

**Q.** For `COCCN1C(=S)NC(c2cccc(F)c2)C(C(=O)OC)=C1C` (stereo unspecified), which activity change, negative = inhibition is on record?
**A.** The activity change, negative = inhibition was 20.9% [at 8.59 µM] (inactive).

**Q.** Which “activity change, negative = inhibition” value does the source give for `CC(C)NC[C@H](O)c1ccc2ccccc2c1` here?
**A.** The value was 3.68% (inactive).

**Q.** Which “activity change, negative = inhibition” value does the source give for `C[C@@H]1[C@@H](c2ccccc2)Oc2c(Cl)cccc2S(=O)(=O)N1Cc1ccc(Cl)cc1` here?
**A.** The value was 19.7% (inactive).

**Q.** With `C[C@@H]1CC2=CCCC2[C@]2(O1)C(=O)N(CC1CC1)c1cccc(Br)c12` (stereo partly specified) as the molecule, how does the activity change, negative = inhibition read?
**A.** Its activity change, negative = inhibition is 72.4% [at 8.59 µM] (inactive).

**Q.** With `CC(C)=CCC[C@]1(C)[C@@H](CC=C(C)C)C[C@@]2(CC=C(C)C)C(=O)[C@]1(C(=O)C(C)C)C(=O)C(CC=C(C)C)=C2O` as the molecule, how does the Potency read?
**A.** The Potency was 15.8 µM (active).

**Q.** With `COc1ccc([C@@H](NC(=O)C(F)(F)F)C2CCCC=C2c2ccccc2)cc1OC` (stereo partly specified) as the molecule, how does the activity change, negative = inhibition read?
**A.** The activity change, negative = inhibition was 2.89% [at 8.59 µM] (inactive).

**Q.** With `CC(=O)Oc1c2c(c3c(c1CC=C(C)C)O[C@@]14C(=CC5CC1C(C)(C)OC4(C/C=C(\C)C(=O)O)C5=O)C3=O)OC(C)(CCC=C(C)C)C=C2` (stereo partly specified) as the molecule, how does the Potency read?
**A.** Its Potency is 3.55 µM (active).

**Q.** For `C#C[C@]1(O)CC[C@H]2[C@@H]3CCC4=C/C(=N/O)CC[C@@H]4[C@H]3CC[C@@]21CC`, which “activity change, negative = inhibition” value is on record?
**A.** The value was 23.7% (inactive).

**Q.** For `CO/N=C(\C(=O)N[C@@H]1C(=O)N2C(C(=O)O)=C(C[N+]3(C)CCCC3)CS[C@H]12)c1csc(N)n1`, which “activity change, negative = inhibition” value is on record?
**A.** The value was 19.5% (inactive).

**Q.** Which Potency does the source give for `C1CC[C@H]([C@@]23C[C@H](C[C@H]4CCCN[C@H]42)[C@@H]2CCCCN2C3)NC1` here?
**A.** Its Potency is 12.6 µM (active).

**Q.** For `CC1=C(/C=C/C(C)=C/C=C/C(C)=C/C=C/C=C(C)/C=C/C=C(C)/C=C/C(=O)[C@]2(C)C[C@@H](O)CC2(C)C)C(C)(C)C[C@H](O)C1`, which “activity change, negative = inhibition” value is on record?
**A.** Its value is 10.2% (inactive).

**Q.** Which “activity change, negative = inhibition” value does the source give for `COC(=O)C(C(=O)OC)[C@@H](NC=O)c1ccccc1` here?
**A.** The value was -11% (inactive).

**Q.** With `Cc1cc2oc(=O)cc(-c3ccccc3)c2c(C)c1-c1ccc(OC(F)(F)F)cc1` as the molecule, how does the “activity change, negative = inhibition” value read?
**A.** The value was -4.07% (inactive).

**Q.** With `O=C(C1CCCCC1)N1C[C@@H](n2cc(C3CC3)nn2)[C@@H](O)C[C@@H]1c1ccccc1` as the molecule, how does the “activity change, negative = inhibition” value read?
**A.** The value was -1.69% (inactive).

**Q.** With `CC(=O)N1CCN(Cc2cc(=O)oc3cc(C)ccc23)CC1` as the molecule, how does the “activity change, negative = inhibition” value read?
**A.** The value was 18.6% (inactive).

**Q.** With `Nc1ncnc2c1ncn2C1CC(O)C(CO)O1` (stereo unspecified) as the molecule, how does the “activity change, negative = inhibition” value read?
**A.** Its value is 11.5% (inactive).

**Q.** Which activity change, negative = inhibition does the source give for `COC(=O)[C@@]1(C=C[C@@H](C)[C@H](OC)c2ccccc2Br)[C@@H]2Oc3ccccc3[C@@H]21` here?
**A.** Its activity change, negative = inhibition is 4.01% [at 8.59 µM] (inactive).

**Q.** For `Cc1ccc(NC(=O)O[C@@H]2C(=O)c3cc(Br)ccc3O[C@H]2c2ccc3c(c2)OCO3)cc1Br`, which “activity change, negative = inhibition” value is on record?
**A.** The value was 6.25% (inactive).

**Q.** For `CCCC(C(=O)OCCN(CC)CC)(c1ccccc1)c1ccccc1`, which Potency is on record?
**A.** The Potency was 15.8 µM (active).

**Q.** For `NNc1nnc(NN)c2ccccc12`, which “activity change, negative = inhibition” value is on record?
**A.** The value was 34.2% (inactive).

**Q.** Which “activity change, negative = inhibition” value does the source give for `CO[C@H]1[C@H](NC(=O)C(C)C)c2ccccc2C12CCN(Cc1cnc(N(C)C)s1)CC2` here?
**A.** The value was -20.2% (inactive).

**Q.** Which “activity change, negative = inhibition” value does the source give for `CCCCCCCC/C=C\CCCCCCCC(=O)NCC(=O)O` here?
**A.** The value was -13% (inactive).

**Q.** Which “activity change, negative = inhibition” value does the source give for `Cc1cnc(C)c(-c2cc(F)c3c(c2)CC(CNC(=O)c2cccc(Cn4cccn4)c2)O3)n1` (stereo unspecified) here?
**A.** The value was 10.3% (inactive).
